Molecules are shown by their SMILES. Inconclusive results are not listed. Calls of active or inactive are those of the source. Unless noted, the call rests on the fitted dose curve.

Experimental findings from PubChem BioAssay (Tox21) are described below.

A short description of assay [1]: Nuclear factor erythroid 2-related factor 2/antioxidant responsive element (Nrf2/ARE) small molecule agonists: qHTS cell viability counter screen in human keratinocytes (AID 1919968; active means well fitted curve in the direction sought with a large enough effect in the repeat runs; an effect the other way counts as inactive or inconclusive; further: nearly all actives have a fitted effect of over 55% in size; further: potency means the concentration at half of the fitted maximal effect). Put shortly: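 Viability counter-screen: KeratinoSens reporter cells, DMSO-delivered compounds, 23 h at 37 C, CellTiter-Fluor fluorescence.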
Assay [2] is described as follows: Nuclear factor erythroid 2-related factor 2/antioxidant responsive element (Nrf2/ARE) small molecule agonists: luciferase reporter gene qHTS assay in human keratinocytes (AID 1919969; further: nearly all actives have a fitted effect of over 35% in size). (In general: A reporter such as luciferase makes a cellular process visible.)
Assay [3] addresses Gonadotropin-releasing hormone receptor (Homo sapiens) (UniProt P30968). Kind of assay: Human gonadotropin-releasing hormone receptor (GnRHR) small molecule agonists, calcium flux assay in GnRHR-HEK293 cells (AID 1920063). Further: nearly all actives have a fitted effect of over 35% in size. Put shortly: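 Tox21-format agonist screen using human GnRHR-expressing HEK293 cells and a fluorescent calcium dye; kinetic 3-min fluorescence reading after compound addition, 15-point concentration series run in triplicate.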
A general note: Calcium assays in cells follow changes in intracellular calcium, usually with a dye or a luminescent sensor.

Assay [4] deals with KiSS-1 receptor (Homo sapiens) (UniProt Q969F8). Kind of assay: Human kisspeptin (KISS1R) small molecule agonists, calcium flux assay in KISS1R-HEK293 cells (AID 1920064; active means well fitted curve in the direction sought with a large enough effect in the repeat runs; an effect the other way counts as inactive or inconclusive). Put shortly: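 Intracellular calcium mobilization in KISS1R-HEK293 cells was recorded by fluorescence (Ex/Em 480/540) for 3 min following compound addition to cells pre-loaded 1 h with calcium dye.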
KiSS-1 receptor (Homo sapiens), sequence (Q969F8 whole entry, looked up): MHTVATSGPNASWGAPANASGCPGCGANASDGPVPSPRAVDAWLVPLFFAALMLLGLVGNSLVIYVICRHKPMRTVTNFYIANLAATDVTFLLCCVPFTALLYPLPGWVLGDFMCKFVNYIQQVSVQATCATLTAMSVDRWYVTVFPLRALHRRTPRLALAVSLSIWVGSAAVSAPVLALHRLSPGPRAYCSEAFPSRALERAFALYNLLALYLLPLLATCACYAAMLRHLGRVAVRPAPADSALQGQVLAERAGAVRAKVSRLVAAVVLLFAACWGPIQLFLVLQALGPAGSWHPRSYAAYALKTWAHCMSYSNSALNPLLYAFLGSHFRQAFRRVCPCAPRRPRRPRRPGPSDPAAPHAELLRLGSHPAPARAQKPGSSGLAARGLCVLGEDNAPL
The nature of assay [5]: G protein-coupled receptor (GPCR) small molecule agonists, calcium flux assay: HEK293 wild type cell line counter screen (AID 1920065). Put shortly:
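In this agonist-mode screen, ATP is the positive control and DMSO the vehicle. Cells grow 18 h before a 1 h dye incubation at 37 C; signal is taken at Ex/Em 480/540 over 3 min.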

The nature of assay [6]: p53 small molecule agonists, cell-based qHTS assay with human liver microsomes (AID 1963577).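 Further: p53 response element beta-lactamase reporter cells with liver microsomes plus NADPH.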 Put shortly:
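p53RE-bla cells; 5 h settle, 37 C/5% CO2; cpd + HLM 0.5 mg/mL + NADPH 0.5 mg/mL (final); 16 h 37 C; LiveBLAzer 2 h RT dark; fluorescence readout.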
(In general: Quantitative high-throughput screening tests each substance at several concentrations.)

Assay [7] is described as follows: p53 small molecule agonists, cell-based qHTS assay with rat liver microsomes (AID 1963578). Put shortly: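 Rat liver microsome activation: microsomes 0.5 mg/mL, NADPH 0.5 mg/mL final; p53RE-bla cells, 16 h 37 C; LiveBLAzer readout, 2 h RT dark.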
The nature of assay [8]: p53 small molecule agonists, cell-based qHTS assay: qHTS cell viability counter screen (AID 1963581). Further: nearly all actives have a fitted effect of over 45% in size. Put shortly:
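Compounds are pinned onto HCT-116 p53RE-bla cells and left 16 h at 37 C. Following the reporter FRET read, ATP is quantified by CellTiter-Glo luminescence after 30 min at room temperature.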

Assay [9] in a line: p53 small molecule agonists, cell-based qHTS assay (AID 1963582; active means well fitted activation curve with a large enough effect in the signal ratio in the repeat runs, not every such curve was filed as active; the % refers to the signal ratio). Put shortly: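 Agonist activity was scored from beta-lactamase FRET fluorescence in p53RE-bla cells treated 16 h at 37 C with compounds in DMSO, substrate incubation being 2 h at room temperature.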
In assay [10] the target is 5-hydroxytryptamine receptor 2A (Homo sapiens) (UniProt P28223). Kind of assay: 5-hydroxytryptamine receptor 2A (HTR2A) small molecule antagonists, cell-based qHTS assay (AID 1963586). Further: nearly all actives have a fitted effect of over 45% in size. Put shortly: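 Antagonist-mode intracellular calcium assay: DOI (4 nM) added after 5 min compound pre-incubation at room temperature to dye-loaded HTR2A-CHO cells. Fluorescence followed for 3 min, sampled every second.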
5-hydroxytryptamine receptor 2A (Homo sapiens), sequence (P28223 whole entry, looked up): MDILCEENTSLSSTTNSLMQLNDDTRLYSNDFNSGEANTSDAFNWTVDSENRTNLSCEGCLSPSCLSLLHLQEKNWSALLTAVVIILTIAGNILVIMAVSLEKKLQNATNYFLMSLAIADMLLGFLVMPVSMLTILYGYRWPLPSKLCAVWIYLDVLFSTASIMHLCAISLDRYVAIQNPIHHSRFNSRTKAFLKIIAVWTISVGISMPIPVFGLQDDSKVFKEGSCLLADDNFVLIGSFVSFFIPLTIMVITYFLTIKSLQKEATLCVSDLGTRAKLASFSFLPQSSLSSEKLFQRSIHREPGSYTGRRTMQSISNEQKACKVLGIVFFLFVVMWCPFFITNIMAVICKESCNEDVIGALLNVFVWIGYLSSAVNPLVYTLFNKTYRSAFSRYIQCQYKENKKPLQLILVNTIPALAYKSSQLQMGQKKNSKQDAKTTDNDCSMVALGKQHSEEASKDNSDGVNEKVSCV

For assay [11] the target is unchanged. As to the kind of experiment: 5-hydroxytryptamine receptor 2A (HTR2A) small molecule agonists, cell-based qHTS assay (AID 1963587). Further: nearly all actives have a fitted effect of over 30% in size. Put shortly: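 HTR2A-CHO cells, plated 18 h at 37 C/5% CO2, dye-loaded 1 h at 37 C; compounds in DMSO added by pin tool (agonist mode). Intracellular calcium flux read as kinetic fluorescence on FDSS over 2 min at 1 s intervals.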

The target in assay [12] is Muscarinic acetylcholine receptor M1 (Homo sapiens) (UniProt P11229). As to the kind of experiment: Cholinergic receptor muscarinic 1 (CHRM1) small molecule agonists, cell-based qHTS assay (AID 1963589). Further: nearly all actives have a fitted effect of over 35% in size. Put shortly: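 Stable CHRM1-CHO cells (human receptor) were incubated 18 h, dye-loaded for 1 h at 37 C and exposed to test compounds for agonist activity, with calcium-dependent fluorescence followed kinetically.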
Muscarinic acetylcholine receptor M1 (Homo sapiens), sequence (P11229 whole entry, looked up): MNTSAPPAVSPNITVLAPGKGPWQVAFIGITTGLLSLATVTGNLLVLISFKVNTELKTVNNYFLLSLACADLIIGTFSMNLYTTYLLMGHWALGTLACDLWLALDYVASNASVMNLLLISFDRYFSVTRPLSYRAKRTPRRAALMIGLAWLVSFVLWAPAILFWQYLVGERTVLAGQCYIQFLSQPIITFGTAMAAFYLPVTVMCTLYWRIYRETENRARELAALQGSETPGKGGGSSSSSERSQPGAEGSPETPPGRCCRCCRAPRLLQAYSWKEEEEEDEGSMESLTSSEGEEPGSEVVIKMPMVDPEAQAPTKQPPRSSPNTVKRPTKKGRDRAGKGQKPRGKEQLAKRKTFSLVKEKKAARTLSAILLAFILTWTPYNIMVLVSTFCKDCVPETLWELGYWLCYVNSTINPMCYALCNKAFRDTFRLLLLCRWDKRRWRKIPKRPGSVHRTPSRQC

Assay [13] in a line: cAMP Responsive Elements (CRE) small molecule agonists, cell-based qHTS assay (AID 1963590). Put shortly:
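FRET-based beta-lactamase readout (LiveBLAzer B/G, 2 h RT) quantified CRE activation in HEK 293T CRE-bla cells after 3 h treatment with DMSO-dissolved compounds.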

Assay [14] has as its target Beta-2 adrenergic receptor (Homo sapiens) (UniProt P07550). Kind of assay: Adrenergic beta2 receptor (ADRB2) small molecule antagonists, cell-based qHTS assay (AID 1963592). Further: series mostly up to about 92 µM; nearly all actives have a fitted effect of over 50% in size. Put shortly: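 Cells (CHO, stable ADRB2 overexpression) incubated 18-20hr at 37C; compounds added from DMSO; agonist mix (1nM isoproterenol, 100uM IBMX, 25uM Ro-20-1724) added; 0.5hr RT; d2-cAMP and anti-cAMP-cryptate added; 1hr RT; 665/615 nm read.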

Assay [15] shares this target. Kind of assay: Adrenergic beta2 receptor (ADRB2) small molecule agonists, cell-based qHTS assay (AID 1963593).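 Further: CHO cells stably overexpressing human ADRB2.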 Put shortly:
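CHO cells stably over-expressing ADRB2 were plated overnight at 37C, then dosed with compounds plus a stimulation mix containing 100uM IBMX and 25uM Ro-20-1724 for 0.5hr at room temperature. cAMP was measured by HTRF competition, 1hr.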

Assay [16] has as its target D(2) dopamine receptor (Homo sapiens) (UniProt P14416). As to the kind of experiment: Dopamine D2 receptor (DRD2) small molecule agonists, cell-based qHTS assay (AID 1963594). Further: nearly all actives have a fitted effect of over 35% in size. Put shortly:
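HEK293 cells stably expressing DRD2 were cultured 24 h at 37 C, then given Ro20-1724 (0.1 mM final) and compounds for 10 min at room temperature. NKH477 (200nM) was then added for 30 min. cAMP was read by HTRF.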

The target is the same in assay [17]. Kind of assay: Dopamine D2 receptor (DRD2) small molecule antagonists, cell-based qHTS assay (AID 1963595; active means well fitted inhibition curve with a large enough effect in the signal ratio in the repeat runs, with a control signal flat; the % refers to the signal ratio). Put shortly: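 Antagonist mode in DRD2-HEK293 cells: after compound addition with 0.1 mM Ro20-1724, cells received quinpirole (12 nM) and NKH477 (200 nM) for 30 min at room temperature; HTRF cAMP read after 1 h detection.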
Assay [18] deals with Muscarinic acetylcholine receptor M1 (Homo sapiens) (UniProt P11229). As to the kind of experiment: Cholinergic receptor muscarinic 1 (CHRM1) small molecule antagonists, cell-based qHTS assay (AID 1963588). Further: nearly all actives have a fitted effect of over 40% in size. Put shortly:
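CHRM1-CHO calcium-flux assay, antagonist mode. Cells were seeded 18 h, dye-loaded 1 h at 37 C and given compound for 5 min at RT, then acetylcholine was added at 50nM. FDSS fluorescence was read 3 min; 15 concentrations, three runs.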

Assay [19] can be described thus: cAMP Responsive Elements (CRE) small molecule antagonists, cell-based qHTS assay (AID 1963591; active means well fitted inhibition curve with a large enough effect in the signal ratio in the repeat runs, not every such curve was filed as active; the % refers to the signal ratio). Put shortly:
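qHTS in CRE-bla HEK 293T cells: compound in DMSO, then 0.25 uM NKH477 (final), 3 h at 37 °C/5% CO2; beta-lactamase FRET read-out after 2 h substrate incubation.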

D(2) dopamine receptor (Homo sapiens), sequence (P14416 whole entry, looked up): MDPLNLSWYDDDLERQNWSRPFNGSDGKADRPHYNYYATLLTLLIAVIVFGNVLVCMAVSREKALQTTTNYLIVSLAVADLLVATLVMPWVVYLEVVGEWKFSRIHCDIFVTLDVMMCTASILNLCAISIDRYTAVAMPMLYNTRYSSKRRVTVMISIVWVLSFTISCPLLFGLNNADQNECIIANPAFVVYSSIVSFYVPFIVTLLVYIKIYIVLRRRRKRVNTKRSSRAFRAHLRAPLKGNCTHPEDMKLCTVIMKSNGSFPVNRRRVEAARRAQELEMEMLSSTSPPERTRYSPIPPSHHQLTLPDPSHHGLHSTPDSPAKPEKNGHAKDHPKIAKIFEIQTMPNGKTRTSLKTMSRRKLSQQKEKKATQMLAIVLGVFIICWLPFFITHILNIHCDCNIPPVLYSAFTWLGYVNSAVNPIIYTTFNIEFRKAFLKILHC
Gonadotropin-releasing hormone receptor (Homo sapiens), sequence (P30968 whole entry, looked up): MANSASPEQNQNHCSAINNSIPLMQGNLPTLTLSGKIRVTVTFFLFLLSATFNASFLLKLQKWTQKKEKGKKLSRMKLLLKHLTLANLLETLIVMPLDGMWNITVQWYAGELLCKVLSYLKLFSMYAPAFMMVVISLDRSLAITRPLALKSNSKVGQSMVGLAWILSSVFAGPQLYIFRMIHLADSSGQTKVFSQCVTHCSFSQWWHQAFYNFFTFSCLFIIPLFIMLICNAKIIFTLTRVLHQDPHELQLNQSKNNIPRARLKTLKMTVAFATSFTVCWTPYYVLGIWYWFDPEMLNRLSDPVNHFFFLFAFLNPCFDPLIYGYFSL
Beta-2 adrenergic receptor (Homo sapiens), sequence (P07550 whole entry, looked up): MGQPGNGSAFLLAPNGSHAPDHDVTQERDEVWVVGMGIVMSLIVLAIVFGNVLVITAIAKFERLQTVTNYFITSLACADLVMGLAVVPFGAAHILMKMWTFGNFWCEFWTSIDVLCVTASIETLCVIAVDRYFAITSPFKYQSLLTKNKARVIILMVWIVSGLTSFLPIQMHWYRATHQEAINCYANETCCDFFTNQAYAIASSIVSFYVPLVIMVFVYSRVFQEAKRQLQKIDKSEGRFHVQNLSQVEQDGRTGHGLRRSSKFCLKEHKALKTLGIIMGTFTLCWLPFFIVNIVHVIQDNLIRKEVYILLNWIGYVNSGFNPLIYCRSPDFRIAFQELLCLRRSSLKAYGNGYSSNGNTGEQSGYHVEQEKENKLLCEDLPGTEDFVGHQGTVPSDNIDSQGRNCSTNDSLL

Regarding `CCN(CC#N)c1cccc(C)c1`, the Potency result in assay [1], in assay [2], in assay [3], in assay [4], in assay [5] and in [6] was “inactive” throughout. In addition, the Potency result in [7], in [8], in assay [9], in assay [10], in assay [11] and in [12] was “inactive” each time. The Potency entry in [13], in [14], in [15], in assay [16] and in [17] was “inactive” in each case.
As for `CC(=O)O[C@@H]1C[C@@H]2CC[C@@]1(C)C2(C)C`, the Potency entry in [1], in assay [2], in assay [3], in assay [4], in assay [5] and in [6] was “inactive” in each case. Besides, the Potency entry in assay [7], in assay [8], in assay [9], in assay [10], in assay [11] and in assay [18] was “inactive” throughout. The Potency result in assay [12], in assay [13], in assay [14], in assay [15], in assay [16] and in [17] was “inactive” throughout.
Turning to `CCCCCC(=O)O[C@]1(C(C)=O)CC[C@H]2[C@@H]3CCC4=CC(=O)CC[C@]4(C)[C@H]3CC[C@@]21C`, in assay [1], the Potency was 30.4 µM (active). For the same compound, the Potency result in assay [2], in assay [3], in assay [4], in [5], in assay [6] and in [7] was “inactive” in each case. For the same compound, the Potency result in assay [8], in [10], in [11], in assay [18], in assay [12] and in assay [14] was “inactive” in each case. Besides, the Potency result in assay [15], in assay [16] and in assay [17] was “inactive” throughout.
In the case of `CCCCCCCCCOCC1CO1` (stereo not given), the Potency entry in assay [1], in [2], in assay [3], in assay [4], in assay [5] and in [6] was “inactive” in each case. The Potency result in assay [7], in assay [8], in assay [9], in assay [10], in assay [11] and in [12] was “inactive” throughout. Moreover, the Potency entry in assay [13], in assay [19], in [14], in [16] and in [17] was “inactive” each time.
For `CC(=O)NCCO`, the Potency result in [1], in assay [2], in assay [3], in assay [4], in assay [5] and in assay [6] was “inactive” throughout. Moreover, the Potency entry in [7], in assay [8], in assay [10], in [11], in assay [18] and in assay [12] was “inactive” each time. For the same compound, the Potency entry in assay [13], in [14], in [15], in assay [16] and in [17] was “inactive” throughout.
`CC(C)c1cc2c(cc1S(=O)(=O)O)[C@@]1(C)CCC[C@@](C)(C(=O)O)[C@@H]1CC2`: the Potency result in assay [1], in assay [2], in assay [3], in assay [4], in assay [5] and in assay [6] was “inactive” each time. Also, the Potency entry in [7], in [8], in assay [9], in assay [10], in assay [11] and in assay [18] was “inactive” each time. For the same compound, the Potency entry in assay [19], in assay [14], in assay [15], in assay [16] and in assay [17] was “inactive” throughout.
On to `CC/C=C\CCO`, for which the Potency entry in [1], in [2], in [3], in assay [4], in [5] and in assay [6] was “inactive” throughout. The Potency entry in [7], in assay [8], in assay [9], in assay [10], in assay [11] and in assay [18] was “inactive” in each case. Also, the Potency entry in assay [12], in [19], in [14] and in assay [15] was “inactive” in each case.
As to `CCC(=O)OC(C)(C)C1CC=C(C)CC1` (stereo not given), the Potency entry in assay [1], in [2], in assay [3], in [4], in assay [5] and in assay [6] was “inactive” in each case. Moreover, the Potency entry in [7], in [8], in [9], in [10], in [11] and in [18] was “inactive” in each case. Also, the Potency result in [12], in assay [13], in [15], in [16] and in assay [17] was “inactive” in each case.
